{"source": "the supplement of paper PMC6607015", "note": "Where a name gives a salt, the structure may show the parent alone.", "data": [{"tested_on": "A431", "test": "LBPA endosome anti-LBPA integrated intensity (sum per cell), Z-score; higher = more LBPA staining", "conditions": "compound concentration in added solution (µM; 5 µl added to 20 µl cells): 10; 18 h", "procedure,_shortened": "(§1)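 After 18 h on 5 µl of 10 µM compound solution in duplicate 384-well imaging plates, HeLa MZ or A431 cells, seeded at 3,500 per well in 20 µl, were fixed with 4% PFA. They were then labelled with 6C4 anti-LBPA antibody, filipin, propidium iodide and CellTracker green, and four 20× fields were recorded per well. Integrated LBPA or filipin intensity per cell, whole-cell or within LBPA endosomes, came from MetaXpress segmentation and was normalised to Z-scores in AcuityXpress.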", "values": [{"smiles": "c1ccc2c(c1)CCCc1cc(NCCN3CCOCC3)nnc1-2", "LBPA endosome anti-LBPA integrated intensity (z-score)": -0.68}, {"smiles": "CC(C)OC(=O)C(C)(C)Oc1ccc(C(=O)c2ccc(Cl)cc2)cc1", "note": "[Fenofibrate]", "LBPA endosome anti-LBPA integrated intensity (z-score)": -0.471}, {"smiles": "CC(=O)N(CC(C)C(=O)O)c1c(I)cc(I)c(N)c1I", "note": "(stereo not given) [Iocetamic acid]", "LBPA endosome anti-LBPA integrated intensity (z-score)": -0.0668}, {"smiles": "CC(CN(C)C)CN1c2ccccc2Sc2ccccc21", "note": "(stereo not given) [Trimeprazine tartrate]", "LBPA endosome anti-LBPA integrated intensity (z-score)": 3.47}, {"smiles": "CCOC(=O)[N-]c1c[n+](N2CCOCC2)no1", "note": "[Molsidomine]", "LBPA endosome anti-LBPA integrated intensity (z-score)": -0.56}, {"smiles": "CCN(CC)CCNc1ccc(CO)c2sc3ccccc3c(=O)c12", "note": "[Hycanthone]", "LBPA endosome anti-LBPA integrated intensity (z-score)": 5.49}, {"smiles": "CCn1cc(C(=O)O)c(=O)c2cnc(N3CCNCC3)nc21", "note": "[Pipemidic acid]", "LBPA endosome anti-LBPA integrated intensity (z-score)": -0.522}, {"smiles": "Nc1cc(N2CCCCC2)nc(N)[n+]1[O-]", "note": "[Minoxidil]", "LBPA endosome anti-LBPA integrated intensity (z-score)": -0.316}, {"smiles": "COc1cc2ncnc(Nc3ccc(F)c(Cl)c3)c2cc1OCCCN1CCOCC1", "note": "[Gefitinib]", "LBPA endosome anti-LBPA integrated intensity (z-score)": 3.94}, {"smiles": "O=c1[nH]cc(F)c(=O)[nH]1", "note": "[5-fluorouracil]", "LBPA endosome anti-LBPA integrated intensity (z-score)": -0.738}, {"smiles": "CS(=O)(=O)c1ccc([C@@H](O)[C@@H](CF)NC(=O)C(Cl)Cl)cc1", "note": "[Florfenicol]", "LBPA endosome anti-LBPA integrated intensity (z-score)": -0.565}, {"smiles": "COc1cc(C)c(/C=C/C(C)=C/C=C/C(C)=C/C(=O)O)c(C)c1C", "note": "[Acitretin]", "LBPA endosome anti-LBPA integrated intensity (z-score)": -0.624}, {"smiles": "Cc1cc(C(=O)NNCc2ccccc2)no1", "note": "[Isocarboxazid]", "LBPA endosome anti-LBPA integrated intensity (z-score)": -0.549}, {"smiles": "CO[C@H]1/C=C/O[C@@]2(C)Oc3c(C)c(O)c4c(O)c(c(/C=N/N5CCN(C6CCCC6)CC5)c(O)c4c3C2=O)NC(=O)/C(C)=C\\C=C\\[C@H](C)[C@H](O)[C@@H](C)[C@@H](O)[C@@H](C)[C@H](OC(C)=O)[C@@H]1C", "note": "[Rifapentine]", "LBPA endosome anti-LBPA integrated intensity (z-score)": -0.344}, {"smiles": "CN(C)CC/C=C1/c2ccccc2COc2ccc(CC(=O)O)cc21", "note": "[Olopatadine hydrochloride]", "LBPA endosome anti-LBPA integrated intensity (z-score)": -0.245}, {"smiles": "CCc1c2c(nc3ccc(OC(=O)N4CCC(N5CCCCC5)CC4)cc13)-c1cc3c(c(=O)n1C2)COC(=O)[C@]3(O)CC", "note": "[Irinotecan Hydrochloride]", "LBPA endosome anti-LBPA integrated intensity (z-score)": 0.102}, {"smiles": "CCc1cccc(CC)c1NC(=O)CN(CC(=O)O)CC(=O)O", "note": "[Etifenin]", "LBPA endosome anti-LBPA integrated intensity (z-score)": -0.633}, {"smiles": "Nc1nc2n[nH]nc2c(=O)[nH]1", "note": "[Azaguanine-8]", "LBPA endosome anti-LBPA integrated intensity (z-score)": -0.399}, {"smiles": "COC(=O)Nc1nc2cc(C(=O)c3ccc(F)cc3)ccc2[nH]1", "note": "[Flubendazol]", "LBPA endosome anti-LBPA integrated intensity (z-score)": -0.354}, {"smiles": "CCCC1C(=O)N2C(N(C)C)=Nc3ccc(C)cc3N2C1=O", "note": "(stereo not given) [Azapropazone]", "LBPA endosome anti-LBPA integrated intensity (z-score)": -0.356}, {"smiles": "COc1ccc([C@@H]2CC(=O)c3c(O)cc(O[C@@H]4O[C@H](CO[C@@H]5O[C@@H](C)[C@H](O)[C@@H](O)[C@H]5O)[C@@H](O)[C@H](O)[C@H]4O)cc3O2)cc1O", "note": "[Hesperidin]", "LBPA endosome anti-LBPA integrated intensity (z-score)": -0.494}, {"smiles": "O=C(CCCCCCC(=O)Nc1ccccc1)NO", "note": "[Vorinostat]", "LBPA endosome anti-LBPA integrated intensity (z-score)": 0.0566}, {"smiles": "CN1C(C)(C)CCCC1(C)C", "note": "[Pempidine tartrate]", "LBPA endosome anti-LBPA integrated intensity (z-score)": -0.407}, {"smiles": "Nc1ccc(S(=O)(=O)NC(=O)c2ccccc2)cc1", "note": "[Sulfabenzamide]", "LBPA endosome anti-LBPA integrated intensity (z-score)": -0.476}, {"smiles": "Cc1ccc(C)c(OCCCC(C)(C)C(=O)O)c1", "note": "[Gemfibrozil]", "LBPA endosome anti-LBPA integrated intensity (z-score)": -0.639}, {"smiles": "CC(=O)CC(c1ccc([N+](=O)[O-])cc1)c1c(O)c2ccccc2oc1=O", "note": "(stereo not given) [Acenocoumarol]", "LBPA endosome anti-LBPA integrated intensity (z-score)": -0.507}, {"smiles": "COc1cc([C@@H]2c3cc4c(cc3[C@@H](O[C@@H]3O[C@@H]5CO[C@@H](C)O[C@H]5[C@H](O)[C@H]3O)[C@H]3COC(=O)[C@H]23)OCO4)cc(OC)c1O", "note": "[Etoposide]", "LBPA endosome anti-LBPA integrated intensity (z-score)": -0.699}, {"smiles": "CN(Cc1cnc2nc(N)nc(N)c2n1)c1ccc(C(=O)N[C@@H](CCC(=O)O)C(=O)O)cc1", "note": "[Methotrexate]", "LBPA endosome anti-LBPA integrated intensity (z-score)": -0.383}, {"smiles": "O=C1Cc2cc(CCN3CCN(c4nsc5ccccc45)CC3)c(Cl)cc2N1", "note": "[Ziprasidone  Hydrochloride]", "LBPA endosome anti-LBPA integrated intensity (z-score)": 1.04}, {"smiles": "CCc1ccc(CCOc2ccc(CC3SC(=O)NC3=O)cc2)nc1", "note": "(stereo not given) [Pioglitazone]", "LBPA endosome anti-LBPA integrated intensity (z-score)": -0.492}, {"smiles": "COC(=O)Nc1nc2cc([S+]([O-])c3ccccc3)ccc2[nH]1", "note": "(stereo not given) [Oxfendazol]", "LBPA endosome anti-LBPA integrated intensity (z-score)": -0.637}]}, {"tested_on": "HeLa MZ", "test": "LBPA endosome anti-LBPA integrated intensity (sum per cell), Z-score; higher = more LBPA staining", "conditions": "compound concentration in added solution (µM; 5 µl added to 20 µl cells): 10; 18 h", "procedure,_shortened": "as §1", "values": [{"smiles": "CCN(CC)C(=S)SSC(=S)N(CC)CC", "note": "[Disulfiram]", "LBPA endosome anti-LBPA integrated intensity (z-score)": 0.205}, {"smiles": "c1ccc2c(c1)CCCc1cc(NCCN3CCOCC3)nnc1-2", "LBPA endosome anti-LBPA integrated intensity (z-score)": -0.691}, {"smiles": "CC(C)OC(=O)C(C)(C)Oc1ccc(C(=O)c2ccc(Cl)cc2)cc1", "note": "[Fenofibrate]", "LBPA endosome anti-LBPA integrated intensity (z-score)": -0.341}, {"smiles": "CC(C)n1c(/C=C/C(O)CC(O)CC(=O)O)c(-c2ccc(F)cc2)c2ccccc21", "note": "(stereo not given) [Fluvastatin sodium salt]", "LBPA endosome anti-LBPA integrated intensity (z-score)": -1.11}, {"smiles": "CC(=O)N(CC(C)C(=O)O)c1c(I)cc(I)c(N)c1I", "note": "(stereo not given) [Iocetamic acid]", "LBPA endosome anti-LBPA integrated intensity (z-score)": -0.0236}, {"smiles": "CCOC(=O)[N-]c1c[n+](N2CCOCC2)no1", "note": "[Molsidomine]", "LBPA endosome anti-LBPA integrated intensity (z-score)": 0.0751}, {"smiles": "CCn1cc(C(=O)O)c(=O)c2cnc(N3CCNCC3)nc21", "note": "[Pipemidic acid]", "LBPA endosome anti-LBPA integrated intensity (z-score)": 0.188}, {"smiles": "Nc1cc(N2CCCCC2)nc(N)[n+]1[O-]", "note": "[Minoxidil]", "LBPA endosome anti-LBPA integrated intensity (z-score)": -0.257}, {"smiles": "COc1cc2ncnc(Nc3ccc(F)c(Cl)c3)c2cc1OCCCN1CCOCC1", "note": "[Gefitinib]", "LBPA endosome anti-LBPA integrated intensity (z-score)": 2.43}, {"smiles": "CS(=O)(=O)c1ccc([C@@H](O)[C@@H](CF)NC(=O)C(Cl)Cl)cc1", "note": "[Florfenicol]", "LBPA endosome anti-LBPA integrated intensity (z-score)": -1.2}, {"smiles": "COc1cc(C)c(/C=C/C(C)=C/C=C/C(C)=C/C(=O)O)c(C)c1C", "note": "[Acitretin]", "LBPA endosome anti-LBPA integrated intensity (z-score)": -0.537}, {"smiles": "C=C(NC(=O)C(=C)NC(=O)c1csc(C2=N[C@@H]3c4csc(n4)[C@H]4NC(=O)c5csc(n5)[C@H]([C@](C)(O)[C@@H](C)O)NC(=O)[C@H]5CSC(=N5)/C(=C/C)NC(=O)[C@H]([C@@H](C)O)NC(=O)c5csc(n5)[C@]3(CC2)NC(=O)[C@H](C)NC(=O)C(=C)NC(=O)[C@H](C)NC(=O)[C@H]([C@@H](C)CC)N[C@@H]2C=Cc3c([C@H](C)O)cc(nc3[C@H]2O)C(=O)O[C@@H]4C)n1)C(N)=O", "note": "[Thiostrepton]", "LBPA endosome anti-LBPA integrated intensity (z-score)": -0.253}, {"smiles": "C1CCC(C(CC2CCCCN2)C2CCCCC2)CC1", "note": "(stereo not given) [Perhexiline maleate]", "LBPA endosome anti-LBPA integrated intensity (z-score)": -0.192}, {"smiles": "Cc1cc(C(=O)NNCc2ccccc2)no1", "note": "[Isocarboxazid]", "LBPA endosome anti-LBPA integrated intensity (z-score)": -1.31}, {"smiles": "CO[C@H]1/C=C/O[C@@]2(C)Oc3c(C)c(O)c4c(O)c(c(/C=N/N5CCN(C6CCCC6)CC5)c(O)c4c3C2=O)NC(=O)/C(C)=C\\C=C\\[C@H](C)[C@H](O)[C@@H](C)[C@@H](O)[C@@H](C)[C@H](OC(C)=O)[C@@H]1C", "note": "[Rifapentine]", "LBPA endosome anti-LBPA integrated intensity (z-score)": -0.538}, {"smiles": "CN(C)CC/C=C1/c2ccccc2COc2ccc(CC(=O)O)cc21", "note": "[Olopatadine hydrochloride]", "LBPA endosome anti-LBPA integrated intensity (z-score)": 0.672}, {"smiles": "CCc1c2c(nc3ccc(OC(=O)N4CCC(N5CCCCC5)CC4)cc13)-c1cc3c(c(=O)n1C2)COC(=O)[C@]3(O)CC", "note": "[Irinotecan Hydrochloride]", "LBPA endosome anti-LBPA integrated intensity (z-score)": 3.21}, {"smiles": "CCc1cccc(CC)c1NC(=O)CN(CC(=O)O)CC(=O)O", "note": "[Etifenin]", "LBPA endosome anti-LBPA integrated intensity (z-score)": -1.24}, {"smiles": "Fc1ccc([C@@H]2CCNC[C@H]2COc2ccc3c(c2)OCO3)cc1", "note": "[Paroxetine Hydrochloride]", "LBPA endosome anti-LBPA integrated intensity (z-score)": 0.516}, {"smiles": "COc1ccc([C@@H]2CC(=O)c3c(O)cc(O[C@@H]4O[C@H](CO[C@@H]5O[C@@H](C)[C@H](O)[C@@H](O)[C@H]5O)[C@@H](O)[C@H](O)[C@H]4O)cc3O2)cc1O", "note": "[Hesperidin]", "LBPA endosome anti-LBPA integrated intensity (z-score)": -1.29}, {"smiles": "CC(C)(C)CC(C)(C)c1ccc(OCCOCC[N+](C)(C)Cc2ccccc2)cc1", "note": "[Benzethonium chloride]", "LBPA endosome anti-LBPA integrated intensity (z-score)": 1.55}, {"smiles": "Nc1ccc(S(=O)(=O)NC(=O)c2ccccc2)cc1", "note": "[Sulfabenzamide]", "LBPA endosome anti-LBPA integrated intensity (z-score)": -1.38}, {"smiles": "Cc1ccc(C)c(OCCCC(C)(C)C(=O)O)c1", "note": "[Gemfibrozil]", "LBPA endosome anti-LBPA integrated intensity (z-score)": -0.782}, {"smiles": "CC(=O)CC(c1ccc([N+](=O)[O-])cc1)c1c(O)c2ccccc2oc1=O", "note": "(stereo not given) [Acenocoumarol]", "LBPA endosome anti-LBPA integrated intensity (z-score)": -0.33}, {"smiles": "O=C1NCCN1CCN1CCC(c2cn(-c3ccc(F)cc3)c3ccc(Cl)cc23)CC1", "note": "[Sertindole]", "LBPA endosome anti-LBPA integrated intensity (z-score)": 0.384}, {"smiles": "CN[C@H]1CC[C@@H](c2ccc(Cl)c(Cl)c2)c2ccccc21", "note": "[Sertraline]", "LBPA endosome anti-LBPA integrated intensity (z-score)": -0.719}, {"smiles": "CC(NCCC(c1ccccc1)c1ccccc1)c1ccccc1", "note": "(stereo not given) [Fendiline hydrochloride]", "LBPA endosome anti-LBPA integrated intensity (z-score)": 1.29}, {"smiles": "O=C1Cc2cc(CCN3CCN(c4nsc5ccccc45)CC3)c(Cl)cc2N1", "note": "[Ziprasidone  Hydrochloride]", "LBPA endosome anti-LBPA integrated intensity (z-score)": 1.09}, {"smiles": "CCc1ccc(CCOc2ccc(CC3SC(=O)NC3=O)cc2)nc1", "note": "(stereo not given) [Pioglitazone]", "LBPA endosome anti-LBPA integrated intensity (z-score)": -0.449}]}]}
